From PubChem BioAssay
HCMV inh: qHTS Assay for inhibitors of the human cytomegalovirus (HCMV). HFF cells, HCMV-luciferase reporter, 72 h; stronger effect = lower value. activity change, negative = inhibition, % at 57.5 µM. 410,000 compounds, 4.5% hits. AID 1259415, 2018; in the data active = activity change below about -60%; inconclusive = no clear call, values can overlap the other calls; inactive = above about -39%
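Luciferase read-out from HCMV-luciferase-infected HFFs (MOI 1 PFU/cell) 72 h post infection at 37C; compounds added after 16 h cell attachment; activity normalized between buffer-only basal and Salinomycin (10uM) inhibitor controls.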
Sm TGR inh: qHTS Assay for the Inhibitors of Schistosoma Mansoni Peroxiredoxins; Potency, µM (highest dose often 114 µM), for inactives: at the top dose activity change, negative = inhibition, hits mostly inhibitors; 360,000 compounds, 3% hits; purified TGR, DTNB reduction, TNB absorbance 405 nm; AID 485364, 2010; note: potency is the fitted concentration of half-maximal effect; nearly all actives have a fitted effect of over 60% in size
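First, TGR (20 nM dispensed) and NADPH were mixed with compound. Second, a 15 min room-temperature incubation followed. Third, further NADPH and then DTNB were added to start the reaction. Finally, TNB absorbance was monitored kinetically.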
FMDV inh: High Throughput Screening for Foot and Mouth Disease Virus Antivirals; FMDV antiviral cell-based qHTS; Potency, µM (doses to about 57.9 µM), for inactives: top-dose activity change, negative = inhibition, usual class: inhibitors; 410,000 compounds, 1.2% hits; AID 1159524, 2015; calls by dose curve; tested in HEK293T cells; note: read-out not given here; potency is the fitted concentration of half-maximal effect; nearly all actives have a fitted effect of over 45% in size
VACV Venus inh: qHTS for Stage-Specific Inhibitors of Vaccinia Orthopoxvirus: Venus Reporter Primary qHTS; 330,000 compounds, 0.46% hits; Potency, µM (series often up to 36.5 µM), for the others: at the top dose activity change, negative = inhibition, hits mostly inhibitors; Vaccinia virus Venus reporter expression, fluorescence; calls by dose curve; tested in A549 cells; note: potency is the fitted concentration of half-maximal effect; nearly all actives have a fitted effect of over 30% in size
HCV inhibitor: qHTS Assay for Inhibitors of Hepatitis C Virus (HCV) | Huh7.5.1 HCVcc-Cre infection, luciferase reporter, 44 h | Potency, µM (highest dose often 41.8 µM), without a hit: at the top dose activity change, negative = inhibition, most hits filed as inhibitors | 340,000 compounds, 3.4% hits | AID 651820, 2012; note: potency is the fitted concentration of half-maximal effect
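Cells seeded at 1,000/well and cultured 4 h, then compounds added followed by HCVcc-Cre virus (~0.5 moi). After 44 h further culture, luciferase substrate was added, plates held 15 min at room temperature, and luminescence read for 15 sec.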
VACV mCherry inh: qHTS for Stage-Specific Inhibitors of Vaccinia Orthopoxvirus: mCherry Reporter Primary qHTS; 310,000 compounds, 0.63% hits; AID 720579, 2013; Potency, µM (doses to about 36.5 µM), for the others: at the top dose activity change, negative = inhibition, actives largely listed as inhibitors; Vaccinia virus mCherry reporter infection, fluorescence; calls by dose curve; tested in A549 cells; note: potency is the fitted concentration of half-maximal effect; nearly all actives have a fitted effect of over 35% in size
* hit, by the source's call; i = inactive; ? = inconclusive; nt = not tested or not shown; ! = not active in a repeat; [ ] = dose if it differs, or a comment. Sampled rows, rich in hits. Any-hit rate of the full collection: about 9.3%. Unless noted, calls come from the whole dose curve; as a rule, active = well fitted curve in the direction sought with a large enough effect; inconclusive = small, poorly fitted or top-dose-only effect, or another doubt; inactive = no such curve, though single readings can be large; an effect the other way counts as inactive or inconclusive. % is set by controls: 0 for no effect and ±100 for the full control effect.

SMILES	HCMV inh	Sm TGR inh	FMDV inh	VACV Venus inh	HCV inhibitor	VACV mCherry inh
CN(c1ccc(C(=O)Nc2ccc(S(=O)(=O)N3CCCC3)cc2)cc1)S(C)(=O)=O	-98*	-1%	?	-26%	5µM*	-27%
CN(C)c1ccc(C(=C2C=CC(=[N+](C)C)C=C2)c2ccc(N(C)C)cc2)cc1	nt	nt	18µM*	10µM*	nt	235%
Cc1ccc(/C=C2/SC(=S)N(CCCC(=O)Nc3ccc(O)cc3)C2=O)cc1	-100*	9%	7%	?	-26%	?
CN(C)S(=O)(=O)c1cccc(NC(=O)c2cccc(NS(=O)(=O)c3ccccc3)c2)c1	-89*	-8%	?	-17%	13µM*	-22%
Clc1ccc(C2Nc3cccc4cccc(c34)N2)c(Cl)c1	-18	nt	-14%	4%	-4%	?
CC(=O)C1=C(O)C(=O)N(C)C1c1ccccc1F (stereo unspecified)	12	-1%	9%	-28%	23%	nt
CNC(=O)CSc1nnc(-c2ccccc2)n1C	-21	7%	251µM*	8%	8%	i
COc1ccc(NC(=O)O/N=C/c2c(C)nn(C(C)(C)C)c2C)cc1	?	4%	?	nt	-27%	nt
CCOc1ccc(CCNC(=O)C2CC(=O)N(CCc3ccc(OC)c(OC)c3)C2)cc1OCC (stereo unspecified)	-14	-2%	-16%	-21%	?	-17%
COc1ccc(N2CCN(C(=O)c3ccc4c(=O)n(CCc5ccc(OC)c(OC)c5)c(=O)[nH]c4c3)CC2)cc1	-37	-11%	28µM*	-14%	11µM*	-22%
COc1ccc2c(c1)n([O-])c1c([n+]2=O)CCC1	nt	40µM*	-1%	-20%[7.34 µM]	-11%	i[7.34 µM]
CCc1ccccc1Nc1nc(N)nc(COC(=O)C2=COCCO2)n1	-20	-21%	8%	nt	5%	nt
Cc1cc(C=NCCCO)c(C)n1-c1cc(Cl)ccc1Cl	-16	0%	-10%	-5%	23%	-3%
O=C(COc1ccc(Br)cc1)N1CCN(Cc2c[nH]c3ccccc23)CC1	10	-2%	-25%	?	-12%	14µM*
COCCCn1c(-c2ccc(OC)cc2)cc(C(=O)NC2CCCCCCC2)c1C	-65*	-18%	-3%	-27%	?	?
CCCC(=O)Nc1c(C(=O)N2CCN(c3ccccc3)CC2)oc2ccccc12	-26	4%	29%	1%	nt	-9%
Cc1ccc(-c2csc(NC(=O)c3c(C)noc3C)n2)cc1	14	-14%	0%	nt	?	nt
CCCc1nn(-c2cc(Cl)ccc2OC)c2c1C(=O)CC(C)(C)C2	16	0%	?	-18%	-27%	?
O=[N+]([O-])c1cccc(S(=O)(=O)N2CCN(S(=O)(=O)N3CCOCC3)CC2)c1	-4	0%	-9%	-3%	8%	-10%
Cc1ccc(-c2csc(NC(=O)c3ccc([N+](=O)[O-])o3)n2)cc1	-26	-19%	1%	?	14µM*	?
CC1(c2cccc(Br)c2)NC(=O)NC1=O (stereo unspecified)	-28	8%	-9%	-14%	7%	-12%
Cc1ccc(C(=O)N[C@@H](C)CN2C3=NC[C@@H](Cc4ccccc4)N3C[C@H]2Cc2ccc(O)cc2)cc1Br	11	50µM*	?	?	-3%	?
O=C(/C=C/c1ccc(Br)o1)OCc1nc2ccsc2c(=O)[nH]1	nt	45µM*	-23%	-3%	-10%	-15%
O=C(NCCCN1CCN(c2ccccc2F)CC1)c1cc2c(Cl)nc3ccccc3c2s1	-6	3%	?	-7%	nt	-12%
NS(=O)(=O)c1ccc(NC(=S)NC(=O)C2CCCC2)cc1	-11	?	3%	-4%	13%	-3%
SMILES	HCMV inh	Sm TGR inh	FMDV inh	VACV Venus inh	HCV inhibitor	VACV mCherry inh
Cc1nc2c(-c3ccc(Cl)cc3)cnn2c(N)c1-c1ccc(F)cc1	?	1%	0.79µM*	nt	-3%	nt
Cc1cc(NC(=O)c2ccc(Br)o2)ccc1NC(=O)c1ccco1	-89*	-4%	23%	4%	-4%	-6%
c1cc[n+](CCC[n+]2ccccc2)cc1	-102*	?	14%	-15%	-8%	i
COc1cccc(C(=O)N2CCC[C@@H]2C(=O)N2CCC[C@@H]2C(=O)NCc2ccccc2Cl)c1	-11	nt	-1%	0%	nt	7%
Cc1ccc(CNC(=O)C(C)n2ccc3cc(S(=O)(=O)N4CCCC4)ccc32)cc1 (stereo unspecified)	-28	-1%	2%	-23%	nt	i
COc1ccc(Nc2cc(C(=O)NCCCN3CCN(c4ccc(OC)cc4)CC3)c3ccccc3n2)cc1	-75*	2%	40µM*	?	nt	?
C/C(=N\NC(=O)c1ccoc1C)c1cccnc1	-4	-3%	11%	-8%	27%	-16%
CC(=O)c1ccc(NC(=S)Nc2cccc3cnccc23)cc1	-22	20µM*	-13%	0%	13%	-25%
Cc1nc([N+](=O)[O-])c(Br)n1CC(=O)c1ccc(Cl)cc1	70	7.1µM*	-32%	?	10µM*	nt
CCOc1ccc(-n2nc(CO)c(C(=O)NCc3cccnc3)n2)cc1	33	1%	11%	-17%	nt	-10%
O=C(NCc1cccc(Cl)c1)c1c2c(nc3ccccc13)C(=O)N(C1CCCCC1)C2	36	0%	-25%	-10%	nt	-22%
O=C1c2ccccc2C(=O)N1SC1CCCCC1	5	45µM*	?	-10%	11%	-13%
O=C(NCc1nnc2c3ccccc3c(-c3ccccc3)nn12)c1ccc(Cl)cc1	?	0%	?	-4%	?	i
COc1ccccc1OCc1nc(C#N)c(NCCCn2ccnc2)o1	?	45µM*	-9%	0%	?	-21%
Cn1c(O)c(/C=N/NC(=O)c2ccncc2)c(=O)[nH]c1=S	23	-26%	-16%	nt	1%	nt
CCN1CCN(C(c2ccc(F)cc2)c2c(O)cc(C)n(CCOC)c2=O)CC1 (stereo unspecified)	-5	4.5µM*	-15%	-1%	nt	-3%
COc1ccc(S(=O)(=O)Nc2ccc3c(c2)OCCO3)cc1OC	-21	-25%	19%	7%	4%	-16%
Cc1ccc(S(=O)(=O)N(CCCN2CCCC2=O)Cc2cc3c(C)ccc(C)c3[nH]c2=O)cc1	-64*	-1%	-22%	nt	-23%	nt
O=C(NCC1CCCO1)c1ccc2c(c1)N(Cc1ccccc1)C(=O)CS2 (stereo unspecified)	-74*	-11%	-18%	nt	5%	nt
